# Results reported in the supplement of paper PMC9801561.
# ± gives the standard deviation of the averaged measurements.
# Experiments:
# [1] = tested on: Escherichia coli Nissle 1917; assay: area under OmniLog respiration curve over 48 h (OmniLog units x h); higher = more growth / nutrient utilisation; extreme values may be limits of the assay; settings: incubation: 48 h, 37 °C
# [2] = tested on: Escherichia coli Nissle 1917; assay: DuctApe activity index of respiration/growth curve (0 no growth to 9 maximum) (index 0-9); higher = more growth / nutrient utilisation, active = 3 or more; extreme values may be limits of the assay; settings: incubation: 48 h, 37 °C
# [3] = nutrient role: C-Source, carboxylic acid
# [4] = nutrient role: sole sulfur source (pyruvate carbon)
# [5] = nutrient role: sole phosphorus source (pyruvate carbon)
# [6] = nutrient role: C-Source, carbohydrate
# [7] = nutrient role: sole nitrogen source (pyruvate carbon)
# [8] = nutrient role: C-Source, alcohol
# 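For DuctApe activity index of respiration/growth curve (0 no growth to 9 maximum) in this document: biolog PM4 phosphorus and sulfur plates, tetrazolium violet dye reduction read in the OmniLog every 15 min, kinetic curves scored by DuctApe, each plate run in triplicate.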
compound,measurement,setting,value
"C[N+](C)(C)CC(O)CC(=O)[O-] (racemic) [D,L-Carnitine]",area under OmniLog respiration curve,[1]; [3],5.03 ± 0.54
same,DuctApe activity index,[2]; [3],0 (inactive)
"O=C1O[C@H](CO)[C@@H](O)[C@H]1O [D-Ribono-1,4-Lactone]",area under OmniLog respiration curve,[1]; [3],4.72
same,DuctApe activity index,[2]; [3],0 (inactive)
C[S+]([O-])CC[C@H](N)C(=O)O (stereo partly drawn) [L-Methionine Sulfoxide],area under OmniLog respiration curve,[1]; [4],5350 ± 130
same,DuctApe activity index,[2]; [4],7 (active)
NC(=O)OP(=O)(O)O [Carbamyl Phosphate],area under OmniLog respiration curve,[1]; [5],9480 ± 480
same,DuctApe activity index,[2]; [5],9 (active)
OC[C@@H](O)[C@@H](O[C@@H]1O[C@H](CO)[C@H](O)[C@H](O)[C@H]1O)[C@H](O)[C@@H](O)CO [D-Lactitol],area under OmniLog respiration curve,[1]; [6],5600 ± 540
same,DuctApe activity index,[2]; [6],7 (active)
OC[C@@H](O)[C@@H](O)CO [i-Erythritol],area under OmniLog respiration curve,[1]; [6],4.72
same,DuctApe activity index,[2]; [6],0 (inactive)
C[C@H](N)C(=O)N[C@@H](CCC(=O)O)C(=O)O,area under OmniLog respiration curve,[1]; [7],8550 ± 1300
same,DuctApe activity index,[2]; [7],8.33 (active)
"CC(=O)C(C)=O [2,3-Butanedione]",area under OmniLog respiration curve,[1]; [8],19 ± 14
same,DuctApe activity index,[2]; [8],0 (inactive)
CC[C@H](O)C(=O)O [a-Hydroxybutyric acid],area under OmniLog respiration curve,[1]; [3],2930 ± 240
same,DuctApe activity index,[2]; [3],4 (active)
OC[C@H]1O[C@H](OC[C@H]2OC(O)[C@H](O)[C@@H](O)[C@@H]2O)[C@H](O)[C@@H](O)[C@H]1O (stereo partly drawn) [D-Melibiose],area under OmniLog respiration curve,[1]; [6],7880 ± 1000
same,DuctApe activity index,[2]; [6],7.67 (active)
